# Measurements from ChEMBL document CHEMBL3988442, “University of Dundee, Small-Polar-MMV Screening Library” (2021).
# The campaign covered roughly 69,000 compounds. About 1,000 (1.4%) showed an effect of 50% or more. The sample as a whole holds a higher share of strong results than the screen did.
# System: Leishmania donovani
# Test: Leishmania intramacrophage assay
# Type: functional, organism-based
# Parameters: scale not given: in the data most compounds retested in dose-response had high values
structure (smiles),measurement,setting,value
CCOc1ccc(CN2CCC(c3nc(C)cc(C)n3)C2)cc1CO (stereo unspecified),Percent Effect,"30.3 µM, […]",20.63%
COc1cc(-c2cccc3c2OC(CN)C3)ccc1O (stereo unspecified),Percent Effect,"30.3 µM, […]",33.17%
NCC1Cc2cccc(-c3nccc(N4CCC(O)CC4)n3)c2O1 (stereo unspecified),Percent Effect,"30.3 µM, […]",19.12%
COc1cc(-c2ccc(F)c3c2OC(CN)C3)cc(OC)c1OC (stereo unspecified),Percent Effect,"30.3 µM, […]",19.84%
NCC1Cc2cccc(-c3ccc(O)c(F)c3)c2O1 (stereo unspecified),Percent Effect,"30.3 µM, […]",31.37%
Cc1nc(-c2cc(F)c3c(c2)CC(CN)O3)c[nH]1 (stereo unspecified),Percent Effect,"30.3 µM, […]",25.07%
Cc1nc(-c2cc(Cl)cc3c2OC(CN)C3)c[nH]1 (stereo unspecified),Percent Effect,"30.3 µM, […]",27.22%
COc1c(F)cc(-c2cccc3c2OC(CN)C3)cc1F (stereo unspecified),Percent Effect,"30.3 µM, […]",78.5%
COc1cc(-c2cccc3c2OC(CN)C3)cc(OC)c1OC (stereo unspecified),Percent Effect,"30.3 µM, […]",39.45%
COc1cccnc1-c1ccc(F)c2c1OC(CN)C2 (stereo unspecified),Percent Effect,"30.3 µM, […]",-22.62%
COc1cc(C)c(-c2ccc(F)c3c2OC(CN)C3)cc1C (stereo unspecified),Percent Effect,"30.3 µM, […]",82.34%
COc1cc(OC)cc(-c2cccc3c2OC(CN)C3)c1 (stereo unspecified),Percent Effect,"30.3 µM, […]",81.48%
COc1ccc(-c2cccc3c2OC(CN)C3)cc1F (stereo unspecified),Percent Effect,"30.3 µM, […]",82.3%
Cn1cnnc1C1CCCN(C(=O)c2cc(Cl)c(Cl)n2C)C1 (stereo unspecified),Percent Effect,30 µM,16.78%
Cc1ccc(N2CCCC(NCc3ccc4c(c3)OCCO4)C2)nn1 (stereo unspecified),Percent Effect,"30.3 µM, […]",-12.27%
CCCNC(=O)CCC(=O)N1CCC(c2n[nH]c(C3CC3)n2)CC1,Percent Effect,"30.3 µM, […]",-11.33%
O=C1CCN(C(=O)NCc2ccccc2Oc2ccccc2)CCN1,Percent Effect,"30.3 µM, […]",-11.56%
COc1ccc(CN2CCn3cc(CNC(=O)CC4CC4)nc3C2)cc1.O=C(O)C(F)(F)F,Percent Effect,"30.3 µM, […]",-3.07%
CN1Cc2ccccc2CC1C(=O)N1CCN(CCS(C)(=O)=O)CC1 (stereo unspecified),Percent Effect,"30.3 µM, […]",-7.608%
COc1ccc(-c2nnsc2C(=O)N2CCC(C(N)=O)CC2)cc1,Percent Effect,"30.3 µM, […]",-2.161%
O=c1[nH]cc(N2CCOCC2)c(=O)[nH]1,Percent Effect,"30.3 µM, […]",-12.54%
O=C(O)C(F)(F)F.O=C(O)C(F)(F)F.O=c1ccc2c(n1CCN1CCCC1)CCN(Cc1ccoc1)CC2,Percent Effect,"30 µM, 30.03 µM",45%
O=C(O)C(F)(F)F.O=C(O)C(F)(F)F.O=c1ccc2c(n1Cc1ccncc1)CCN(Cc1ccoc1)CC2,Percent Effect,"30.3 µM, […]",7.941%
O=C(O)C(F)(F)F.O=C(O)C(F)(F)F.O=c1ccc2c(n1Cc1cccnc1)CCN(Cc1ccoc1)CC2,Percent Effect,"30.3 µM, […]",52.28%
CCN(CC)C(CNC(=O)c1ccnc(N(C)C)c1)c1ccsc1 (stereo unspecified),Percent Effect,"30.3 µM, […]",1.995%
Cc1ccc(NC2CCN(C(=O)CCc3c(C)noc3C)CC2)nn1,Percent Effect,30 µM,23.52%
Oc1ccc(-c2c(-c3ccccc3)ncn2C[C@H]2CCCN2)cc1,Percent Effect,"30.3 µM, […]",51.83%
O=C(O)c1ccccc1-c1c(-c2ccccc2)ncn1CC1CCCO1 (stereo unspecified),Percent Effect,"30.3 µM, […]",-1.472%
O=C(O)c1ccccc1-c1c(-c2ccccc2)ncn1C[C@H]1CCCN1,Percent Effect,"30.3 µM, […]",31.03%
CCc1ccc(C(COC)NC(=O)c2ccc(NC(C)=O)cc2)o1 (stereo unspecified),Percent Effect,"30.3 µM, […]",-4.032%
CCc1ccc(C(COC)NC(=O)c2ccc(O)nc2)o1 (stereo unspecified),Percent Effect,"30.3 µM, […]",-7.414%
CCc1ccc(C(COC)NC(=O)c2ccc(C(N)=O)cc2)o1 (stereo unspecified),Percent Effect,"30.3 µM, […]",64.18%
NC(=O)CS(=O)(=O)Cc1csc(-c2ccccc2)n1,Percent Effect,"30.3 µM, […]",15.77%
Cc1nnsc1C(=O)NCCNS(=O)(=O)c1cccs1,Percent Effect,"30.3 µM, […]",-23.26%
Cc1nc(C)n(C2CCCN(C(=O)c3sccc3C)C2)n1 (stereo unspecified),Percent Effect,30 µM,16.01%
CC(=O)NCCNC(=O)NCC1Cc2ccccc2O1 (stereo unspecified),Percent Effect,"30.3 µM, […]",52.86%
Cc1cc(C)c(CNC(=O)NCC2Cc3ccccc3O2)c(=O)[nH]1 (stereo unspecified),Percent Effect,"30.3 µM, […]",1.622%
CC(C)c1noc(CCNC(=O)NCC2Cc3ccccc3O2)n1 (stereo unspecified),Percent Effect,"30.3 µM, […]",-9.19%
NS(=O)(=O)CCNC(=O)c1cc(Br)c2c(c1)OCCO2,Percent Effect,"30.3 µM, […]",-2.46%
CC(C)CC(=O)N1C[C@@H]2CCN(c3ncccn3)C[C@@H]2C1.O=C(O)C(F)(F)F,Percent Effect,"30 µM, 30.03 µM",12.14%
CC(C)(C)c1n[nH]cc1CNC1CCC(C(F)(F)F)CC1.Cl (stereo unspecified),Percent Effect,"30.3 µM, […]",-4.401%
COCCNC(=O)[C@H]1CN(c2ncccn2)C[C@H]2OCC[C@@H]12,Percent Effect,"30.3 µM, […]",52.44%
COCCNC(=O)[C@@H]1CN(c2ncccn2)C[C@H]2OCC[C@H]21,Percent Effect,"30.3 µM, […]",9.036%
COCCNC(=O)[C@@H]1CN(c2cc(OC)ncn2)C[C@H]2OCC[C@H]21,Percent Effect,"30.3 µM, […]",7.324%
CCC1CCC(N(Cc2cc(=O)n(C)c(=O)n2C)C2CC2)CC1 (stereo unspecified),Percent Effect,"30.3 µM, […]",27.04%
CC1(C)CN(CC(F)(F)F)CCN1CC(N)=O,Percent Effect,"30.3 µM, […]",13.64%
Cc1ccc(OCCn2cnc3oc(C)c(C(=O)O)c3c2=O)cc1,Percent Effect,"30.3 µM, […]",-9.017%
Cc1noc(C(C)N2CCN(CCn3ccccc3=O)CC2)n1 (stereo unspecified),Percent Effect,"30.3 µM, […]",29.89%
CC(c1nc(C2CC2)no1)N1CCN(CCn2ccccc2=O)CC1 (stereo unspecified),Percent Effect,"30.3 µM, […]",21.89%
CCCc1noc(C(C)N2CCN(CCn3ccccc3=O)CC2)n1 (stereo unspecified),Percent Effect,"30.3 µM, […]",52.92%
Cc1nc2ccc(S(=O)(=O)Nc3c(C)nn(CC(=O)O)c3C)cc2s1,Percent Effect,"30.3 µM, […]",-9.195%
CCOC[C@@H]1CC[C@H]2[C@H](CCN2S(=O)(=O)c2ccc(F)cc2)O1,Percent Effect,"30.3 µM, […]",19.83%
CCCC(NC(=O)c1cc(C)n(C2CC2)c1C)c1nnn[nH]1 (stereo unspecified),Percent Effect,"30 µM, 30.03 µM",2.645%
CCOc1c(Cl)cc(Cl)cc1CNCCCn1ccnc1,Percent Effect,"30.3 µM, […]",67.73%
CCOc1c(CNCCCn2ccnc2)cc(Cl)cc1OC.Cl.Cl,Percent Effect,"30.3 µM, […]",35.73%
CCOc1ccc(Cl)cc1CNCCCn1ccnc1,Percent Effect,"30 µM, 30.03 µM",1.663%
COc1ccc(Cl)cc1CNCCCn1ccnc1,Percent Effect,"30.3 µM, […]",3.119%
CCn1nnc(NCc2cc(Cl)cc(Cl)c2OC)n1,Percent Effect,"30.3 µM, […]",-5.532%
Cc1cc(F)ccc1CN1CCC(O)(CN2CCCCC2)C1 (stereo unspecified),Percent Effect,"30 µM, 30.03 µM",37.89%
COc1ccc(CN2CCC(O)(CN3CCCCC3)C2)c(C)c1 (stereo unspecified),Percent Effect,"30.3 µM, […]",67.74%
Cc1cc(F)ccc1CN1CCCC(O)(CN2CCCC2)C1 (stereo unspecified),Percent Effect,"30.3 µM, […]",37.99%
CCOc1ccc(C(=O)CCC(=O)N(C)Cc2nc(C)c[nH]2)cc1C,Percent Effect,"30.3 µM, […]",-49.88%
CN1CCC(N(C)C[C@H]2CC[C@@H](Cc3cccc(CO)c3)O2)CC1,Percent Effect,"30.3 µM, […]",11.6%
CN1CCC(N(C)C[C@H]2CC[C@@H](Cc3ccc4c(cnn4C)c3)O2)CC1,Percent Effect,"30.3 µM, […]",38.58%
CN1CCC(N(C)C[C@H]2CC[C@@H](Cc3ccc4occc4c3)O2)CC1,Percent Effect,"30.3 µM, […]",87.95%
CN1CCC(N(C)C[C@H]2CC[C@@H](Cc3cccc(O)c3)O2)CC1,Percent Effect,"30.3 µM, […]",81.26%
CCN(C)C[C@H]1CC[C@@H](Cc2ccc3c(cnn3C)c2)O1,Percent Effect,"30.3 µM, […]",-0.9976%
COc1ccc(C[C@@H]2CC[C@H](CN(C)C3CCN(C)CC3)O2)cc1,Percent Effect,"30.3 µM, […]",8.587%
Cc1ccnn1CCC(=O)N1CCCC1c1cc2cccnc2[nH]1.Cl (stereo unspecified),Percent Effect,"30.3 µM, […]",-28.4%
COCCNC(=O)N1CCCCC1CNC(=O)Nc1ccccc1 (stereo unspecified),Percent Effect,"30.3 µM, […]",-22.22%
Cc1nc(CNC(=O)N(CCCO)C2CCc3ccccc32)oc1C (stereo unspecified),Percent Effect,"30.3 µM, […]",21.1%
CC(C)c1cc(C(=O)N2CC[C@@H](c3ccc4c(c3)OCO4)[C@H](O)C2)[nH]n1,Percent Effect,"30.3 µM, […]",26.43%
CCOCC1CN(Cc2cnn(C)c2)Cc2nn(C)cc21.O=C(O)C(F)(F)F (stereo unspecified),Percent Effect,"30 µM, 30.03 µM",-19.77%
Cc1nn(Cn2ccc(C(=O)N3CCC(C)CC3)n2)c(C)c1Cl,Percent Effect,"30.3 µM, […]",52.68%
Cc1nn(Cn2ccc(C(=O)N3CCCC(C)C3)n2)c(C)c1Cl (stereo unspecified),Percent Effect,"30.3 µM, […]",24.98%
Cc1nn(Cn2ccc(C(=O)N3CCCC3)n2)c(C)c1Cl,Percent Effect,"30.3 µM, […]",14.44%
Cc1cc(C(=O)NCc2cccnc2N2CCCC(O)C2)[nH]n1 (stereo unspecified),Percent Effect,"30.3 µM, […]",14.66%
CN(Cc1ccc(Br)c2cccnc12)S(C)(=O)=O,Percent Effect,"30.3 µM, […]",20.74%
O=C(NCCc1cccs1)NCC(O)c1cccc(F)c1 (stereo unspecified),Percent Effect,30 µM,0.0374%
Cc1nc(Cn2c3c(ccc2=O)CC(N)CC3)cs1 (stereo unspecified),Percent Effect,"30.3 µM, […]",24.76%
CCCC(=O)NC1CCc2c(ccc(=O)n2Cc2csc(C)n2)C1.O=C(O)C(F)(F)F (stereo unspecified),Percent Effect,"30.3 µM, […]",38.16%
Cc1nc(Cn2c3c(ccc2=O)CC(NC(N)=O)CC3)cs1 (stereo unspecified),Percent Effect,"30.3 µM, […]",52.43%
CCN1CC2(CC1=O)CN(Cc1ccncc1)CCN(C(=O)C(C)C)C2.O=C(O)C(F)(F)F.O=C(O)C(F)(F)F (stereo unspecified),Percent Effect,"30.3 µM, […]",17.44%
O=C(C[C@@H]1COC[C@H]2CN(C3CCCC3)C[C@@H]12)N1CCCCO1.O=C(O)C(F)(F)F,Percent Effect,"30.3 µM, […]",0.3497%
Cc1c[nH]c(CN(C)C(C(=O)O)c2c(F)cccc2OC(C)C)n1 (stereo unspecified),Percent Effect,"30.3 µM, […]",12.35%
CC(O)CN1CCC(CNCc2ccccc2C(F)(F)F)CC1 (stereo unspecified),Percent Effect,30 µM,19.95%
CC(O)CN1CCC(CNCc2cccc(Br)c2)CC1 (stereo unspecified),Percent Effect,"30 µM, 30.03 µM",61.22%
CC(O)CN1CCC(CNCc2ccccc2OC(F)(F)F)CC1 (stereo unspecified),Percent Effect,"30 µM, 30.03 µM",31.23%
CC(O)CN1CCC(CNCc2cccc(OC(F)(F)F)c2)CC1 (stereo unspecified),Percent Effect,30 µM,66.17%
CC(O)CN1CCC(CNCc2cccc(C(N)=O)c2)CC1 (stereo unspecified),Percent Effect,"30 µM, 30.03 µM",24.83%
CC(O)CN1CCC(CNCc2ccc(C#N)cc2)CC1 (stereo unspecified),Percent Effect,"30.3 µM, […]",-9.359%
CC(O)CN1CCC(CNCc2ccc(S(C)(=O)=O)cc2)CC1 (stereo unspecified),Percent Effect,"30 µM, 30.03 µM",29.6%
CC(O)CN1CCC(CNCc2cccc(C(=O)N(C)C)c2)CC1 (stereo unspecified),Percent Effect,"30.3 µM, […]",15.32%
CC(O)CN1CCC(CNCc2cccc(Cl)c2)CC1 (stereo unspecified),Percent Effect,"30.3 µM, […]",14.58%
CC(O)CN1CCC(CNCc2cccc(C(F)(F)F)c2)CC1 (stereo unspecified),Percent Effect,"30.3 µM, […]",35.92%
CC(O)CN1CCC(CNCc2ccc(OC(F)(F)F)cc2)CC1 (stereo unspecified),Percent Effect,30 µM,89.6%
CC(O)CN1CCC(CNCc2cccc(OC(C)C)c2)CC1 (stereo unspecified),Percent Effect,"30 µM, 30.03 µM",57.47%
COC(=O)c1cc(NCC(=O)NC(N)=O)cc(C(F)(F)F)c1,Percent Effect,"30.3 µM, […]",10.64%
C(=C\c1ccccc1)/CNCC1CCc2nncn2C1 (stereo unspecified),Percent Effect,"30.3 µM, […]",-5.474%
O=C(Nc1ccccc1F)NC1(CO)CCOCC1,Percent Effect,"30.3 µM, […]",37.09%
Cc1nc(CN2C[C@@H]3CN(C(=O)c4ccnnc4)C[C@@H]3C2=O)cs1.O=C(O)C(F)(F)F,Percent Effect,"30 µM, 30.03 µM",13.66%
